In PubChem BioAssay (Tox21):
Records with an inconclusive call do not appear. The source made the active and inactive calls. Unless noted, calls come from the whole dose curve.

Tests used:
[1] = Nuclear factor erythroid 2-related factor 2/antioxidant responsive element (Nrf2/ARE) small molecule agonists: qHTS cell viability counter screen in human keratinocytes (AID 1919968; active = well fitted curve in the direction sought with a large enough effect in the repeat runs; an effect the other way counts as inactive or inconclusive; note: nearly all actives have a fitted effect of over 55% in size)
Outline: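 After a 5 h attachment period, ARE-reporter keratinocytes were dosed with compounds in DMSO and then cultured 23 h at 37 C. Cell viability came from CellTiter-Fluor signal read after a further 1 h.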

[2] = Nuclear factor erythroid 2-related factor 2/antioxidant responsive element (Nrf2/ARE) small molecule agonists: luciferase reporter gene qHTS assay in human keratinocytes (AID 1919969); note: nearly all actives have a fitted effect of over 35% in size
[3] = target: Gonadotropin-releasing hormone receptor (Homo sapiens) (UniProt P30968); assay: Human gonadotropin-releasing hormone receptor (GnRHR) small molecule agonists, calcium flux assay in GnRHR-HEK293 cells (AID 1920063); note: nearly all actives have a fitted effect of over 35% in size
Outline: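 We seeded human GnRHR-expressing HEK293 cells for 18 hours, loaded them with calcium dye for an hour at 37 C, added test compounds, and recorded fluorescence intensity kinetically for three minutes.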

[4] = target: KiSS-1 receptor (Homo sapiens) (UniProt Q969F8); assay: Human kisspeptin (KISS1R) small molecule agonists, calcium flux assay in KISS1R-HEK293 cells (AID 1920064; active = well fitted curve in the direction sought with a large enough effect in the repeat runs; an effect the other way counts as inactive or inconclusive)
Outline: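 Kinetic calcium assay, 1 s sampling over 3 min at Ex/Em 480/540, in HEK293 cells engineered with human KISS1R; compounds delivered in DMSO after 1 h dye loading.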

[5] = G protein-coupled receptor (GPCR) small molecule agonists, calcium flux assay: HEK293 wild type cell line counter screen (AID 1920065)
Outline: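 Calcium-sensitive dye, loaded 1 h at 37 C into cells cultured 18 h, reports compound-evoked calcium release as fluorescence (Ex/Em 480/540), measured over 3 min. Agonist mode; 15-point titrations, triplicate.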

[6] = p53 small molecule agonists, cell-based qHTS assay with human liver microsomes (AID 1963577)
Outline: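 p53RE-bla cells, 4,000/well, compound added after 5 h, with human liver microsomes 0.5 mg/mL and NADPH 0.5 mg/mL final; 16 h at 37 C, then LiveBLAzer 2 h RT, fluorescence.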

[7] = p53 small molecule agonists, cell-based qHTS assay with rat liver microsomes (AID 1963578)
Outline: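 p53RE-bla cells, 4,000/well, pre-incubated 5 h, then given compounds plus rat liver microsomes (0.5 mg/mL final) and NADPH (0.5 mg/mL final). Incubation 16 h at 37 C; beta-lactamase reporter read by LiveBLAzer fluorescence after 2 h at room temperature.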

[8] = p53 small molecule agonists, cell-based qHTS assay with human liver microsomes: qHTS cell viability counter screen (AID 1963579); note: nearly all actives have a fitted effect of over 45% in size
Outline: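 p53RE-bla cells, 4,000/well, dosed 5 hours after plating, with human liver microsomes (0.5 mg/mL final) plus NADPH (0.5 mg/mL final), 16 hours at 37 C. Viability read as CellTiter-Glo luminescence after 30 min at room temperature.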

[9] = p53 small molecule agonists, cell-based qHTS assay with rat liver microsomes: qHTS cell viability counter screen (AID 1963580); note: nearly all actives have a fitted effect of over 45% in size
Outline: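 Viability is assessed in parallel with the p53 reporter read: HCT-116 p53RE-bla cells receive compounds plus rat microsomes and NADPH (0.5 mg/mL final apiece), incubate 16 h at 37 C, and then CellTiter-Glo luminescence is recorded.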

[10] = p53 small molecule agonists, cell-based qHTS assay: qHTS cell viability counter screen (AID 1963581); note: nearly all actives have a fitted effect of over 45% in size
Outline: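 Following 5 h attachment, HCT-116 p53RE-bla cells took up compound for 16 h at 37 C; the reporter was read with B/G FRET substrate (2 h RT), and viability then via CellTiter-Glo ATP luminescence.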

[11] = p53 small molecule agonists, cell-based qHTS assay (AID 1963582; active = well fitted activation curve with a large enough effect in the signal ratio in the repeat runs, not every such curve was filed as active; the % refers to the signal ratio)
Outline: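 In this cell-based concentration-response screen, a p53 response element drives beta-lactamase; cells received DMSO-borne compounds after 5 h culture and were incubated a further 16 h before FRET substrate development.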

[12] = cAMP Responsive Elements (CRE) small molecule agonists, cell-based qHTS assay (AID 1963590)
Outline: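 A CRE-responsive beta-lactamase reporter in HEK 293T cells was used. Treatment ran 3 h at 37 C; detection used LiveBLAzer B/G FRET substrate for 2 h at room temperature.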

[13] = cAMP Responsive Elements (CRE) small molecule antagonists, cell-based qHTS assay (AID 1963591; active = well fitted inhibition curve with a large enough effect in the signal ratio in the repeat runs, not every such curve was filed as active; the % refers to the signal ratio)
Outline: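 HEK293T cells carrying a CRE-driven beta-lactamase reporter receive compound and NKH477 (0.25 uM final) for 3 h. Fluorescence from LiveBLAzer B/G FRET substrate is read after 2 h at room temperature.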

[14] = target: Beta-2 adrenergic receptor (Homo sapiens) (UniProt P07550); assay: Adrenergic beta2 receptor (ADRB2) small molecule antagonists, cell-based qHTS assay (AID 1963592); note: series mostly up to about 92 µM; nearly all actives have a fitted effect of over 50% in size
Outline: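 Cells (CHO, stable ADRB2 overexpression) incubated 18-20hr at 37C; compounds added from DMSO; agonist mix (1nM isoproterenol, 100uM IBMX, 25uM Ro-20-1724) added; 0.5hr RT; d2-cAMP and anti-cAMP-cryptate added; 1hr RT; 665/615 nm read.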

[15] = target: Beta-2 adrenergic receptor (Homo sapiens) (UniProt P07550); assay: Adrenergic beta2 receptor (ADRB2) small molecule agonists, cell-based qHTS assay (AID 1963593);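 note: CHO cells stably overexpressing human ADRB2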
Outline: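 CHO cells stably over-expressing ADRB2 were plated overnight at 37C, then dosed with compounds plus a stimulation mix containing 100uM IBMX and 25uM Ro-20-1724 for 0.5hr at room temperature. cAMP was measured by HTRF competition, 1hr.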

[16] = target: D(2) dopamine receptor (Homo sapiens) (UniProt P14416); assay: Dopamine D2 receptor (DRD2) small molecule agonists, cell-based qHTS assay (AID 1963594); note: nearly all actives have a fitted effect of over 35% in size
Outline: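 HEK293 cells stably expressing human DRD2, pre-treated with PDE inhibitor Ro20-1724 (0.1 mM final) and compound 10 min at room temperature, then stimulated with NKH477 (200nM […]) for 30 min. cAMP read by HTRF (665/620 nm).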

[17] = target: D(2) dopamine receptor (Homo sapiens) (UniProt P14416); assay: Dopamine D2 receptor (DRD2) small molecule antagonists, cell-based qHTS assay (AID 1963595; active = well fitted inhibition curve with a large enough effect in the signal ratio in the repeat runs, with a control signal flat; the % refers to the signal ratio)
Outline: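 Antagonist mode in DRD2-HEK293 cells: after compound addition with 0.1 mM Ro20-1724, cells received quinpirole (12 nM) and NKH477 (200 nM) for 30 min at room temperature; HTRF cAMP read after 1 h detection.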

[18] = target: 5-hydroxytryptamine receptor 2A (Homo sapiens) (UniProt P28223); assay: 5-hydroxytryptamine receptor 2A (HTR2A) small molecule agonists, cell-based qHTS assay (AID 1963587); note: nearly all actives have a fitted effect of over 30% in size
Outline: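 CHO cells stably expressing human HTR2A, plated 18 h, loaded with calcium dye 1 h at 37 C. Agonist mode: compounds added and intracellular calcium fluorescence recorded kinetically for 2 min at 1 sec intervals.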

[19] = target: Muscarinic acetylcholine receptor M1 (Homo sapiens) (UniProt P11229); assay: Cholinergic receptor muscarinic 1 (CHRM1) small molecule agonists, cell-based qHTS assay (AID 1963589); note: nearly all actives have a fitted effect of over 35% in size
Outline: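 Measures agonist-induced intracellular calcium rise. Stable human CHRM1 CHO line, 1 h dye load at 37 C, compounds from DMSO, kinetic fluorescence read.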

Measured: Potency

KiSS-1 receptor (Homo sapiens), sequence (Q969F8 whole entry, looked up): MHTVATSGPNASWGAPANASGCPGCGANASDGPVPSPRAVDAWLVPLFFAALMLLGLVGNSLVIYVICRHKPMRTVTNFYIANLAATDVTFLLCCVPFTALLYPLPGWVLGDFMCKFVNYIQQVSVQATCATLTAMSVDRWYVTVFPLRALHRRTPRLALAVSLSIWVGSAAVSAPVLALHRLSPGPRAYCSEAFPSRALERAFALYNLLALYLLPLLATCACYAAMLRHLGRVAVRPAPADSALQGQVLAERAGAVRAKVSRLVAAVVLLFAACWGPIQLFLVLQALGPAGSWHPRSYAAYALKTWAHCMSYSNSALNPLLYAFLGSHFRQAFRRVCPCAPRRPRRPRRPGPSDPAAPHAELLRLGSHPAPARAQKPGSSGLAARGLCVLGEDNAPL
Gonadotropin-releasing hormone receptor (Homo sapiens), sequence (P30968 whole entry, looked up): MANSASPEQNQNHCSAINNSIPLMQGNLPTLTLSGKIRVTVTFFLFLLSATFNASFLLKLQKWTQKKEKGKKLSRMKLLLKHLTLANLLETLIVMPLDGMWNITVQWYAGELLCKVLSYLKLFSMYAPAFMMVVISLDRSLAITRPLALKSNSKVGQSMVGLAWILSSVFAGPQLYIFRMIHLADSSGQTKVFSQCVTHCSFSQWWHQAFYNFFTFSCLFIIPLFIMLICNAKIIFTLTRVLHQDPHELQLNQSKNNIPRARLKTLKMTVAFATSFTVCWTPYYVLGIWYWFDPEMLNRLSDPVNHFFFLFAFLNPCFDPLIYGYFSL
5-hydroxytryptamine receptor 2A (Homo sapiens), sequence (P28223 whole entry, looked up): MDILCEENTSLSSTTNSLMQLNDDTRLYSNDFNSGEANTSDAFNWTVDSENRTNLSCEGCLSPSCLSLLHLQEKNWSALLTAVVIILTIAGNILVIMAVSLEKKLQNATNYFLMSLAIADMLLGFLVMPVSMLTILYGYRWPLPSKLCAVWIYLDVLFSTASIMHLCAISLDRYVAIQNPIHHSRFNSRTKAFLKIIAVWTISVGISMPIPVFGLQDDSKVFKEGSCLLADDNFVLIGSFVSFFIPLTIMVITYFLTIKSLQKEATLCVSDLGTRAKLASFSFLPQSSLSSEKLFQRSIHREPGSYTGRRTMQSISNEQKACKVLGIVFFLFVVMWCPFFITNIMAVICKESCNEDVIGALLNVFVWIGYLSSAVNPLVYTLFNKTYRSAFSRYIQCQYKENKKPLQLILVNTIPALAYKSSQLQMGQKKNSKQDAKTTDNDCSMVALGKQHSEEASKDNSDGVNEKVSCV
D(2) dopamine receptor (Homo sapiens), sequence (P14416 whole entry, looked up): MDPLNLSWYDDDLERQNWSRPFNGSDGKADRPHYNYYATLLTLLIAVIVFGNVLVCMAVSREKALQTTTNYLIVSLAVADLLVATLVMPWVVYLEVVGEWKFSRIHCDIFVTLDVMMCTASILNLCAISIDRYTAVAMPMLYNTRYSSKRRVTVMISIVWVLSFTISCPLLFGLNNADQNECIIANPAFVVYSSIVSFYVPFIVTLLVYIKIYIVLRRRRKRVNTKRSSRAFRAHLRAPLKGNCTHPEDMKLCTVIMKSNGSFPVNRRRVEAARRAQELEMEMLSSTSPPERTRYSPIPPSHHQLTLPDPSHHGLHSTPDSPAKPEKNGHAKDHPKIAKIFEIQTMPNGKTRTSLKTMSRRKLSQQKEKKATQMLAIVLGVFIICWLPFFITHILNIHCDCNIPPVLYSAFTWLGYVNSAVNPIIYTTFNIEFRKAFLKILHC
Beta-2 adrenergic receptor (Homo sapiens), sequence (P07550 whole entry, looked up): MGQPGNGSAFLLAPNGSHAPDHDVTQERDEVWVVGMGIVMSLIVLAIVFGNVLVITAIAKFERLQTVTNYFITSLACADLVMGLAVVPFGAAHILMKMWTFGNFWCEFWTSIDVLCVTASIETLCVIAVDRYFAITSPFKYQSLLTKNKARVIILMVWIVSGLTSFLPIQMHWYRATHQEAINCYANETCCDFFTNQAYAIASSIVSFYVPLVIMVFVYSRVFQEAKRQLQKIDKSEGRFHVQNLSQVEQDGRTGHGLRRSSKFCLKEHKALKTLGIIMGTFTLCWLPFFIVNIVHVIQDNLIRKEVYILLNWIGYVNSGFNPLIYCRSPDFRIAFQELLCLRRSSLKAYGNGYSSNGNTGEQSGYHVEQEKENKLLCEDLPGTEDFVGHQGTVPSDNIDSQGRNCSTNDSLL
Muscarinic acetylcholine receptor M1 (Homo sapiens), sequence (P11229 whole entry, looked up): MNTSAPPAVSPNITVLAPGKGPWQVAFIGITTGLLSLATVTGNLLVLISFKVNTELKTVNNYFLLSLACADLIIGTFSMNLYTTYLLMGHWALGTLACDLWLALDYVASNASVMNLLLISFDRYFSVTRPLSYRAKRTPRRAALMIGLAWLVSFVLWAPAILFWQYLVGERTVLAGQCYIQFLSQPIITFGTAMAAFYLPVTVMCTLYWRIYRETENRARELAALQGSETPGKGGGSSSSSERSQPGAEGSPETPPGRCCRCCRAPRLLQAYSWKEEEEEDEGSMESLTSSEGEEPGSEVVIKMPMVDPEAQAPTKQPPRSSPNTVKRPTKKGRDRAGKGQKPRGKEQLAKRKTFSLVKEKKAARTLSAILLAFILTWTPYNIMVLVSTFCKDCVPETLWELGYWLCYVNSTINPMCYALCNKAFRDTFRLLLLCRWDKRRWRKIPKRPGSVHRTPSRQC

Cc1noc(NS(=O)(=O)c2ccc(N)cc2)c1C
not listed: [18] | [19]
inactive: all other assays above

NC(=O)c1ccccc1O
not listed: [18] | [19]
inactive: all other assays above

O=C1O[C@H]([C@H](O)CO)C(O)=C1O
not listed: [18] | [19]
inactive: all other assays above

NC(N)=Nc1nc(CSCC/C(N)=N/S(N)(=O)=O)cs1
not listed: [18] | [19]
inactive: all other assays above

NC(=O)/N=N/C(N)=O
not listed: [13] | [19]
inactive: all other assays above

CCCCCCCCCC(=O)O
not listed: [12] | [15]
inactive: all other assays above

Nc1ccc(S(=O)(=O)Nc2nccs2)cc1
not listed: [18] | [19]
inactive: all other assays above

OCCO
not listed: [18] | [19]
inactive: all other assays above
